Out of some 2,000 compounds screened, about 250 (12%) were called active. For the sample, actives were picked, then their nearest neighbours and some compounds at random. Values without a mark were called inactive. Rule as the data show it: active = hERG blockade below about -20% or above about 20%; inactive = in between.
Molecular target: Voltage-gated inwardly rectifying potassium channel KCNH2 (Homo sapiens) (UniProt Q12809)
Assay: modulators of KCNH2 ion channel function, cellular (AID 376);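 also: 0% = buffer alone and 100% = reference blocker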
Conditions: hERG-expressing cells, channel activity single-concentration screen; concentration not given here

Sequence of Voltage-gated inwardly rectifying potassium channel KCNH2 (Homo sapiens) (Q12809 whole entry, looked up): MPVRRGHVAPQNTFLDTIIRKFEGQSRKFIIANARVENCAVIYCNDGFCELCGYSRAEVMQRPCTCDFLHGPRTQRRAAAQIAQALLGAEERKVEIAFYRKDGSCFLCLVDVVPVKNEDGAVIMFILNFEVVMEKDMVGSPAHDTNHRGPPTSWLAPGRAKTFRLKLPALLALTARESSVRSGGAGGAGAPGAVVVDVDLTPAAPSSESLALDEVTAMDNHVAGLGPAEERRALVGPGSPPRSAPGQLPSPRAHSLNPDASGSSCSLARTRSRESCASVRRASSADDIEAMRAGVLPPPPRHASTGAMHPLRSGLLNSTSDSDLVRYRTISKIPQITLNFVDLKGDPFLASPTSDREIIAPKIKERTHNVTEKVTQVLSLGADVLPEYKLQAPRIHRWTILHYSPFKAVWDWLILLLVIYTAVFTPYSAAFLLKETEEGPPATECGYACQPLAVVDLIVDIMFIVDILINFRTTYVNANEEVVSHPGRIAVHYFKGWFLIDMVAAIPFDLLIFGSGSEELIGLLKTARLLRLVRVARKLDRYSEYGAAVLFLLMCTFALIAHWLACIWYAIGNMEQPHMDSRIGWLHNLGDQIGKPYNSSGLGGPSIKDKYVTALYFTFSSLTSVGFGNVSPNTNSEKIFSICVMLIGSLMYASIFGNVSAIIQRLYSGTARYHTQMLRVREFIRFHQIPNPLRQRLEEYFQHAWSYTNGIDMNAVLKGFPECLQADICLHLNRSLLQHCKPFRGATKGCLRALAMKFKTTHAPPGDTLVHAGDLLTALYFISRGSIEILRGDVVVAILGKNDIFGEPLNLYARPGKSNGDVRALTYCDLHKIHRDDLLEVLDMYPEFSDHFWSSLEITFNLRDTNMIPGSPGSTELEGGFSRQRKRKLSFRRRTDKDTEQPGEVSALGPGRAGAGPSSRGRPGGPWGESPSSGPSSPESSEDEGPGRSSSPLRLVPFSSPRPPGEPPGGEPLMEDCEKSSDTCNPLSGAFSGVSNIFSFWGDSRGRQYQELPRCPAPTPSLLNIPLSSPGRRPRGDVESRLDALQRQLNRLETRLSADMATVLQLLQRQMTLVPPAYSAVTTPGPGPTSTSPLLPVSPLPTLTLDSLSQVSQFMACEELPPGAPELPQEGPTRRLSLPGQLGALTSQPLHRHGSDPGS

Going from `CC(C)(C)NCC(O)c1ccc(O)c(CO)n1` (stereo not drawn) to `CN(C)Cc1cc(C(C)(C)C)cc(CN(C)C)c1O`, the hERG blockade rises from -0.947% to 6.58%.

First: CCC(CN(C)C)C(=O)c1ccco1 (stereo not drawn)
Second: CC(C)(SCc1ccccc1)C(N)C(=O)O (stereo not drawn)
The hERG blockade of the first is higher: 5.17% for the first, 2.47% for the second.

First: Clc1cccc(Cl)c1C(Nc1nncs1)Nc1nncs1
Second: Nc1nc(SCc2ccccc2Cl)cc(C(=O)O)n1
The hERG blockade of the first is higher: -3.96% for the first, -7.45% for the second.

Compared with `Nc1nc(SCC(=O)O)[nH]c(=O)c1N`, `CCCC(Sc1nc(N)nc2nc[nH]c12)C(=O)O` (stereo not drawn) is lower in hERG blockade: 5.23% for the first, 2.81% for the second.

Going from `O=C(Nc1c[nH]c(=O)[nH]c1=O)Oc1ccccc1` to `O=C(O)c1c[nH]c2cc(OCc3ccccc3)ccc2c1=O`, the hERG blockade rises from -11% to 6.26%.

Going from `Cc1c(S(=O)(=O)O)ccc(N=Nc2c(O)c(C(=O)O)cc3ccccc23)c1Cl` to `NS(=O)(=O)c1cc(C(=O)O)c(O)c2ccccc12`, the hERG blockade rises from 2.42% to 2.98%.

First: NS(=O)(=O)c1ccc(N=Nc2ccc(O)c(C(=O)O)c2)cc1
Second: NS(=O)(=O)c1ccc(N=Nc2ncccc2O)cc1
The hERG blockade of the first is lower: -6.41% for the first, 17.7% for the second.

Going from `O=C(O)CNc1ccc(C(=O)O)cc1` to `NC(Cc1ccccc1)(C(=O)O)C(=O)O`, the hERG blockade falls from 1.76% to -3.15%.

Compared with `CC(=NNc1nc(C)cc(=O)[nH]1)C(=O)O`, `C[N+](C)(C)C(Cc1c[nH]c(=S)[nH]1)C(=O)O` (stereo not drawn) is higher in hERG blockade: -18.5% for the first, -14% for the second.

Compared with `c1ccc(-c2cc(-c3cc(-c4ccccn4)[nH]n3)n[nH]2)nc1`, `O=C1Nc2ccccc2C1=Nc1cccc2ncccc12` is lower in hERG blockade: 6.68% for the first, -1.09% for the second.

Compared with `Cn1c(=O)c2[nH]c(C3CC(=O)CC(c4nc5c([nH]4)c(=O)n(C)c(=O)n5C)N3)nc2n(C)c1=O` (stereo not drawn), `O=C(O)c1c(Cl)c(Cl)c(Cl)c(Cl)c1C(=O)Nc1ccc2cn[nH]c2c1` is higher in hERG blockade: -8.89% for the first, 9.23% for the second.

First: Oc1ccccc1C(Sc1nc2ccccc2s1)Sc1nc2ccccc2s1
Second: Oc1ccc2ccccc2c1Cc1c(O)ccc2ccccc12
The hERG blockade of the first is lower: -6.16% for the first, 8.8% for the second.

Going from `Cc1sc2ccccc2[n+]1CCC(=O)O` to `O=C(O)CCC(=O)c1ccc2sc3ccccc3c2c1`, the hERG blockade rises from -12.2% to -5.18%.

Compared with `O=C1Nc2ccccc2C1=Nc1ccc(S(=O)(=O)Nc2nccs2)cc1`, `NS(=O)(=O)c1ccc(NCc2cnc3ccccc3c2)cc1` is lower in hERG blockade: -2.12% for the first, -4.82% for the second.

Going from `CN(C)CCCN=C(N)N` to `C[N+](C)(N)CCC[N+](C)(C)N`, the hERG blockade rises from -7.66% to -2.4%.

Compared with `O=C(O)C1CC2(C1)CC(C(=O)O)C2` (stereo not drawn), `CC(C)C1=CC23CCC4C(C)(C(=O)O)CCCC4(C)C2CC1C(C(=O)O)C3C(=O)O` (stereo not drawn) is higher in hERG blockade: -11.8% for the first, 6.18% for the second.

Compared with `CN(C)Cc1cc(C(C)(C)C)ccc1-c1ccc(C(C)(C)C)cc1CN(C)C`, `Cc1cc(Cc2c(C)c(C)c(Cc3cc(C)cc(C(C)(C)C)c3O)c(C)c2C)c(O)c(C(C)(C)C)c1` is lower in hERG blockade: 17.8% for the first, 1.65% for the second.

Compared with `O=C1CCC(c2ccccc2)=NN1c1nc2ccccc2s1`, `O=C(O)C(Cc1ccccc1-c1ccccc1)C(=O)O` is higher in hERG blockade: -9.74% for the first, 19.4% for the second.

Compared with `CC(C(=O)c1ccncc1)c1ccccn1` (stereo not drawn), `OC(CNc1ccccn1)c1ccccc1` (stereo not drawn) is higher in hERG blockade: -1.76% for the first, 5.58% for the second.

First: O=C(O)c1cc(C(=O)C(=O)c2cc(C(=O)O)c(O)c3ccccc23)c2ccccc2c1O
Second: COc1ccc(Cc2ccccc2C(=O)O)c2ccccc12
The hERG blockade of the first is higher: 18.7% for the first, -3.19% for the second.

Compared with `O=C1c2cc([N+](=O)[O-])ccc2-c2ccc3c4ccc5c6c(ccc(c7ccc1c2c73)c64)C(=O)c1cc([N+](=O)[O-])ccc1-5`, `O=C1c2ccccc2-c2ccc(N=[N+]([O-])c3ccc4c(c3)C(=O)c3ccccc3-4)cc21` is lower in hERG blockade: 12.2% for the first, -2.94% for the second.

Going from `CNC1NC(=O)c2ccccc2N1Cc1ccc(F)cc1` (stereo not drawn) to `O=[N+]([O-])c1ccc(CS(=O)Cc2ccccc2)cc1` (stereo not drawn), the hERG blockade falls from 9.53% to 8.1%.

Compared with `c1ccc(CSc2nnc3c4ccccc4c4ccccc4c3n2)cc1`, `c1ccc(CN2COc3c(ccc4c5c(ccc34)CN(Cc3ccccc3)CO5)C2)cc1` is lower in hERG blockade: -3.1% for the first, -6.83% for the second.

Compared with `CCOC(=O)C(O)Cc1cnc2ccccc2n1` (stereo not drawn), `NS(=O)(=O)c1ccc(NCc2cnc3ccccc3n2)cc1` is lower in hERG blockade: 19.4% for the first, -7.4% for the second.

Compared with `c1ccc(CCNCc2ccco2)nc1`, `CC(O)(c1ccccc1)c1nccc2ccccc12` (stereo not drawn) is higher in hERG blockade: -7.49% for the first, 0.101% for the second.

Going from `NS(=O)(=O)c1ccc(NC(=O)Nc2cccc3ccccc23)cc1` to `O=C(O)C(=Cc1ccncc1)c1cccc2ccccc12`, the hERG blockade rises from 0.23% to 0.772%.

First: CC(=N[O-])C(C)=N[O-].CC(=N[O-])C(C)=N[O-].CC(=N[O-])C(C)=N[O-].CC(=N[O-])C(C)=N[O-].[CH3-].[CH3-].[Co].[Co]
Second: CC(=N[O-])C(C)=N[O-].CC(=N[O-])C(C)=N[O-].C[CH-]C(C)O.[Co].c1ccncc1
The hERG blockade of the first is higher: 11.4% for the first, -3.56% for the second.

Compared with `O=S(=O)(c1cccc(C(F)(F)F)c1)N1c2ccccc2-n2cccc2C1c1cccnc1` (stereo not drawn), `Nc1ccc(N(S(=O)(=O)c2ccccc2)S(=O)(=O)c2ccccc2)c(Cl)c1` is lower in hERG blockade: 18% for the first, 0.845% for the second.

First: FC(F)(F)c1nc(SCc2ccc(Cl)cc2)n[nH]1
Second: Cc1n[nH]c2ccccc2c1=O
The hERG blockade of the first is higher: 4.58% for the first, -1.27% for the second.

First: CSc1nc(C)cc(Nc2ccc(O)c(CN3CCCCC3)c2)n1
Second: COc1cc(CN2CCCCC2)cc2cc(C(=O)O)c(=O)oc12
The hERG blockade of the first is higher: 14.8% for the first, 4.84% for the second.

Going from `COc1ccc2c(Cl)cc(NC(=S)Nc3ccccc3)nc2c1` to `COc1ccc2ccccc2c1C=CC(=O)c1ccccc1`, the hERG blockade rises from -8.81% to -1.69%.

Compared with `O=C(O)c1ccc(C(=O)O)c2c(C(=O)O)ccc(C(=O)O)c12`, `Cc1ccc(S(=O)(=O)Oc2cc(S(=O)(=O)O)cc3cc(S(=O)(=O)O)cc(N)c23)cc1` is higher in hERG blockade: -5.21% for the first, 11.5% for the second.

Going from `OC(COc1ccc(Cl)cc1Cl)CN1CCCC1` (stereo not drawn) to `O=C(O)COc1c(Cl)cc(Cl)c2cccnc12`, the hERG blockade falls from 17.2% to -8.13%.

Going from `O=C1C2=C(Nc3cc([N+](=O)[O-])ccc3N2)OC1c1c[nH]c2ccc(COc3ccccc3)cc12` (stereo not drawn) to `O=C(Oc1ccc2c(c1)CN(Cc1ccccc1)CO2)c1ccccc1`, the hERG blockade rises from 4.4% to 13%.

First: O=c1oc2ccccc2c(O)c1C=Nc1nc(-c2ccc(O)c(O)c2)cs1
Second: Oc1cc(O)c2c(c1)OC(c1ccc(O)c(O)c1)C(O)C2c1c(O)cc(O)c2c1OC(c1ccc(O)c(O)c1)C(O)C2 (stereo not drawn)
The hERG blockade of the first is lower: -3.45% for the first, 10.6% for the second.

Going from `C[N+](C)(C)CC(=O)NN=Cc1ccncc1` to `COc1ccc(-c2nc(N)c3ncn(C4OC(CO)C(O)C4O)c3n2)cc1` (stereo not drawn), the hERG blockade rises from -9.76% to -8.39%.

First: C=CCSc1nc2c(N)ncnc2n1C1OC(CO)C(O)C1O (stereo not drawn)
Second: Nc1ccn(C2OC(COP(=O)(O)O)C(O)C2O)c(=O)n1 (stereo not drawn)
The hERG blockade of the first is higher: -7.69% for the first, -9.61% for the second.

First: Cc1ccc(S(=O)(=O)Nc2cc(=O)[nH]c3c2CCC3)cc1
Second: COC(=O)C1C(OS(=O)(=O)O)CCC2CN3CCc4c([nH]c5ccccc45)C3CC21 (stereo not drawn)
The hERG blockade of the first is higher: 15.4% for the first, -1.73% for the second.

First: COc1ccc2c3c([nH]c2c1)C1CC2C(CC(O)C(OC)C2C(=O)O)CN1CC3 (stereo not drawn)
Second: Nc1ccn(C2OC(CO)C3[O][Sn]([c]4ccccc4)([c]4ccccc4)[O]C32)c(=O)n1 (stereo not drawn)
The hERG blockade of the first is lower: 5.28% for the first, 9.47% for the second.

Going from `CCCC(c1cc(C(C)(C)C)c(O)cc1C)c1cc(C(C)(C)C)c(O)cc1C` to `NS(=O)(=O)c1cc(C(=O)O)c(Cl)c([N+](=O)[O-])c1Cl`, the hERG blockade falls from 4.17% to -6.38%.

Compared with `Fc1cccc(Cl)c1C=NN=C1c2ccccc2-c2ccccc21`, `CC(C)CC(N)C(=O)O` (stereo not drawn) is higher in hERG blockade: 4.24% for the first, 6.02% for the second.

`NS(=O)(=O)c1ccc(N=Nc2c(O)c(C(=O)O)cc3ccccc23)cc1` was tested, and the hERG blockade was 22.9% (active).
`NS(=O)(=O)c1ccc(N=Nc2cc3ccccc3c(C(=O)O)c2O)cc1` was tested, and the hERG blockade was 33.3% (active).
`NS(=O)(=O)c1ccc(N=C2C(=O)Nc3ccccc32)cc1` was tested, and the hERG blockade was -20.3% (active).
`CN(C)Cc1cc(C(F)(F)F)ccc1C(O)(c1ccccc1)c1ccccc1` was tested, and the hERG blockade was 21.7% (active).
`O=C1c2ccccc2-c2cc([N+](=O)[O-])c([N+](=O)[O-])cc21` was tested, and the hERG blockade was 77.8% (active).
With `COc1ccc2nc3cc(Cl)ccc3c(Nc3ccc(O)c(CN4CCN(C)CC4)c3)c2c1` the hERG blockade was 61.7% (active).
In the case of `O=C(O)c1c[nH]c2c(ccc3[nH]cc(C(=O)O)c(=O)c32)c1=O`, the hERG blockade is reported as 22.9% (active).
With `O=C(C[n+]1ccc2ccccc2c1)c1ccc2ccc3ccccc3c2c1` the hERG blockade was 37.2% (active).
With `Oc1c(C(O)(c2ccccc2)c2ccc3ccccc3c2O)ccc2ccccc12` the hERG blockade was 50.7% (active).
For `CC1=NN(c2ccc(S(=O)(=O)O)cc2)C(=O)C1=Cc1ccc(Cl)cc1`, the hERG blockade was 41% (active).
In the case of `Nc1nccc(Nc2ccc(S(N)(=O)=O)cc2)n1`, the hERG blockade is reported as 20.2% (active).
In the case of `Cc1ccc(S(=O)(=O)Oc2cc(N)c3c(n2)CCC3)cc1`, the hERG blockade is reported as -21.4% (active).
In the case of `COC(=O)C1C(O)CCC2CN3CCc4c([nH]c5ccccc45)C3CC21` (stereo not drawn), the hERG blockade is reported as 42.5% (active).
`CC(C)(C)c1c2c(c(C(C)(C)C)c3c1OCN(Cc1ccccc1)C3)OCN(Cc1ccccc1)C2` was tested, and the hERG blockade was 23.8% (active).
`N=c1ccn2c(n1)OC1C(OP(=O)(O)O)C(CO)OC12` (stereo not drawn) was tested, and the hERG blockade was -24.7% (active).
In the case of `COc1cc(C(=O)O)c([N+](=O)[O-])c(OC)c1OC`, the hERG blockade is reported as 23.9% (active).
